Compounds without any hit were thinned out: in the full panel of roughly 83,000, 20% have a hit.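 The endpoint reported here, percent growth, reads 100 for growth as untreated, 0 for no net growth and -100 for all cells dead.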 Unmarked numbers belong to inactive results. The calls were made as follows: active = growth percent below 10; inactive = the rest.

This assay concerns NCI-H322M lung. The experiment in a line: NCI-60 one-dose screen, 48 h (100 = growth as untreated, 0 = no growth, -100 = all killed). To be noted: 10 µM unless noted.
Regarding `Nc1nc2c3ccncc3cc(-c3cccc(Cl)c3)c2c2cnccc12`, the growth is 70.4%.
As for `O=C1c2cc3c(cc2-c2c1c1ccc(F)cc1c(=O)n2CCCN1CCOCC1)OCO3`, the growth is 79.8%.
In the case of `c1ccc(CN2C(c3ccccc3)=Nc3ccccc3C2c2c[nH]c3ccccc23)cc1` (centres undefined), the growth was 60.6%.
Consider `O=C1C(Cl)=C(Nc2ccc(S(=O)(=O)c3ccc(NC4=C(Cl)C(=O)c5ccccc5C4=O)cc3)cc2)C(=O)c2ccccc21`, for which the growth was 64.5%.
For `CCc1cccc(CC)c1NC(=O)c1sc2nc3c(cc2c1N)CCCC3`, the growth was 92.8%.
Next, `COc1cc2[nH]c(C(=O)c3cc(OC)c(OC)c(OC)c3)c(N)c2cc1C#CCO`: 43.6%; `Cn1cc(-c2csc(-c3cn(C(=O)OC(C)(C)C)c4ccc(Br)cc34)n2)c2cccnc21`: 88.9%; `Fc1cccc(-c2[nH]nc3nc(Nc4cccnc4)sc23)c1`: 65.1%.
Take `O=Cc1nc2ccccc2[nH]1`: the growth is 110%.
As for `N#C/C(=C\c1ccc(-c2ccc(Br)cc2)o1)c1nc(-c2ccco2)cs1`, the growth was 85%.
Next, `C[C@H]1OC(=O)/C=C/[C@@H](O)[C@@H](O)CCCCCCCC[C@@H]1O`: 96.2%.
As to `C=C1C(=O)O[C@H]2[C@H]1CC/C(COC(=O)NCc1cc3ccccc3[nH]1)=C\CC[C@@]1(C)O[C@@H]21`, the growth was 88.3%.
As to `Cc1ccc(-c2nn(Cc3cn(-c4cc(C)nc5ccccc45)nn3)c3ncnc(N)c23)cc1`, the growth was 40.6%.
On to `COc1ccc(-c2nc3ncccn3c2-c2nc3ccc(Br)cc3[nH]2)cc1`, for which the growth was 94.3%.
